IL1B secr inh: inhibitors of inflammasome signaling (IL-1 beta secretion); THP-1 LPS/ATP IL-1B secretion, AlphaLISA, 16 h; active compounds read low; activity change, % at 57.5 µM; 4.7% of 360,000 active; in the data active = activity change below about -50%; inconclusive = mostly about -30% to -49%
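Secreted IL-1B measured by AlphaLISA bead assay after 16 h compound exposure of THP-1 cells; compounds (final up to 57.5 uM) added 1 h before LPS (250 ng/mL) and ATP (1.25 mM) stimulation; lower signal means less secretion.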
HT1080-NT tox: kills 2HG-producing HT-1080-NT fibrosarcoma cells; HT-1080-NT fibrosarcoma viability, CellTiter-Glo ATP luminescence, 48 h; Potency, µM (series often up to 46.1 µM), for inactives: top-dose activity, negative = less viability, most hits filed as cytotoxic; AID 686970; 1.6% of 360,000 active;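 note: NT is the 2HG producing partner of a matched IDH1 knockdown line; potency is the fitted concentration of half-maximal effect; 0% = DMSO-treated cells and -100% = media-only wells without cells; nearly all actives have a fitted effect of over 55% in size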
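HT-1080-NT fibrosarcoma cells (2HG-overproducing), 750 cells/well in RPMI with 5% FBS, dosed after 2 h and incubated 48 h at 37C. CellTiter-Glo luminescence normalized to DMSO and no-cell wells; concentration-response curves fitted and classed.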
TDP1 cell CPT: growth inhibition of DT40 Tdp1-/-;hTDP1 cells with camptothecin (screen for TDP1 inhibitors). chicken DT40 Tdp1-/-;hTDP1 cells + 20 nM CPT, ATP luminescence, 48 h. Potency, µM (doses to about 46.2 µM), for inactives: at the top dose activity change, negative = growth inhibition, hits mostly inhibitors. 12% of 420,000 active. AID 686979; note: potency is the fitted concentration of half-maximal effect; nearly all actives have a fitted effect of over 55% in size
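Chicken DT40 Tdp1-/- cells complemented with human TDP1, 400 cells/well, exposed to compounds plus 20 nM camptothecin for at least 48 h at 37 C; viability read as ATP content by CellTiter-Glo luminescence.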
HT1080 IDH1KD tx: toxicity to HT-1080 IDH1 knockdown cells (counter line); HT-1080 IDH1 knockdown viability, ATP luminescence, 48 h; Potency, µM (doses to about 46.1 µM), for inactives: at the highest dose activity, negative = toxicity, usual class: cytotoxic; 2% of 360,000 active; AID 686971;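 note: potency is the fitted concentration of half-maximal effect; 0% = DMSO wells and -100% = cell-free medium wells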
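CellTiter-Glo luminescence after 48 h compound exposure at 37 degrees C of IDH1-knockdown HT-1080 cells in 5% FBS RPMI. %Activity scaled between DMSO wells and cell-free media wells, with curves fitted and assigned curve classes.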
TDP1 cell noCPT: qHTS for Inhibitors of human tyrosyl-DNA phosphodiesterase 1 (TDP1): qHTS in cells in absence of CPT. Potency, µM (series often up to 46.2 µM), for inactives: at the highest dose activity change, negative = growth inhibition, most hits filed as inhibitors. AID 686978, 2013. 15% of 420,000 active. DT40 Tdp1-/- hTDP1 cells, no CPT, ATP luminescence, 48 h; note: potency is the fitted concentration of half-maximal effect; nearly all actives have a fitted effect of over 55% in size
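DT40 Tdp1-/-;hTDP1 cells, no CPT (DMSO vehicle only), 400 cells/well; compounds pin-transferred; ≥48 hr, 37 °C; CellTiter-Glo 30 min RT dark, luminescence read.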
* = called active by the depositor; ? = inconclusive; nt = no result given; [ ] = dose if it differs, or a comment. This is a sample that favours compounds with a hit; in the whole collection about 19% have one here. Unless noted, calls come from the whole dose curve; as a rule, active = well fitted curve in the direction sought with a large enough effect; inconclusive = small, poorly fitted or top-dose-only effect, or another doubt; inactive = no such curve, though single readings can be large; an effect the other way counts as inactive or inconclusive. Unless noted, % is set by controls: 0 for no effect and ±100 for the full control effect.

SMILES | IL1B secr inh | HT1080-NT tox | TDP1 cell CPT | HT1080 IDH1KD tx | TDP1 cell noCPT
Cc1ccc(NC(=O)Cn2cc(C(=O)c3ccco3)c3ccccc32)cc1 | nt | nt | ? | nt | 15µM*
CCOC(=O)c1cc(S(=O)(=O)N(C)Cc2ccccc2)cn1C | 20 | 10% | ? | 1% | ?
COc1cccc(-c2cnc(C(O)c3ccc(Cl)c(Cl)c3)[nH]2)c1 (configuration not stated) | 21 | -4% | 21µM* | -18% | ?
Cc1cc(C)c(C(O)c2ncc(-c3cccc4ccccc34)[nH]2)c(C)c1 (configuration not stated) | 0 | ? | ? | ? | ?
COc1ccc(-c2nc(C(=O)Nc3cccc(C(C)=O)c3)nn2-c2ccccc2Cl)cc1 | nt | nt | 18µM* | nt | 16µM*
CCOc1ccc(NC(=O)c2cccc3c2C(=O)N(Cc2cccnc2)C3)cc1 | -82* | 1% | ? | 3% | ?
CCc1nc(SCC(=O)N2CCC(C)CC2)c2c(=O)n(C)c(=O)n(C)c2n1 | 27 | 6% | ? | -9% | 26µM*
Fc1ccc(OCc2nc3ccccc3s2)cc1 | 58 | -13% | 1% | -9% | ?
CCc1nnc(NC(=O)c2c(-c3ccccc3)noc2C)s1 | 5 | 7% | -22% | 8% | -7%
Cc1ccc(NS(=O)(=O)c2cc([N+](=O)[O-])ccc2NNC(=S)Nc2cc(C)ccc2C)c(C)c1 | -67* | ? | ? | ? | 21µM*
CCOC(=O)c1scc(-c2ccc(C)cc2)c1S(=O)(=O)Nc1cccc(CC)c1 | nt | nt | 12µM* | nt | 13µM*
COc1ccc(-c2nc3cc(NC(=O)Cc4ccc(Cl)cc4)ccc3o2)cc1OC | nt | nt | 16µM* | nt | 13µM*
CCOc1ncccc1C(=O)OCC(=O)c1ccc(Br)s1 | -11 | -2% | ? | -3% | 4.6µM*
Cc1cc(C(=O)N/N=C\c2cc(C(C)(C)C)ccc2O)n[nH]1 | 198 | ? | 21µM* | ? | 3.3µM*
O=C(Nc1ccc(S(=O)(=O)N2CCCC2)cc1)c1cccs1 | -4 | -4% | -28% | 2% | -26%
O=C(CSc1nc2cccnc2n1Cc1ccccc1)NC1CCCCC1 | ? | -1% | ? | -13% | ?
Cc1ccc(C(=O)N/N=C/c2nc3ccccc3n2C)cc1 | 29 | 8.9µM* | ? | 10µM* | 18µM*
CCN1CCN(c2ccc(S(=O)(=O)N3CCCCC3)cc2NC(=O)c2sccc2C)CC1 | -26 | 0% | ? | -3% | 23µM*
COc1ccc(NC(=O)C2(C)CCN2C(=O)c2ccc(C(C)(C)C)cc2)cc1OC (configuration not stated) | 7 | 2% | 13µM* | ? | 10µM*
Cc1cccc(C)c1C(O)c1ncc(-c2ccccc2F)[nH]1 (configuration not stated) | 22 | -10% | 21µM* | 5% | ?
COc1ccc(-c2nc3sc(CCNC(=O)C(=O)Nc4ccc(OC)c(OC)c4)c(C)n3n2)cc1 | nt | nt | -6% | nt | 1%
S=C(NCCC(c1ccccc1)c1ccccc1)Nc1ccccc1Cl | 3 | -11% | ? | 0% | ?
Cc1ccc(NC(=O)CN(C)C(=O)COc2ncnc3ccc(Br)cc23)cc1 | 4 | 2% | -17% | 3% | -20%
CCn1cc(CN2CCC(C(=O)Nc3ccc(Oc4ccccc4F)cc3)CC2)cn1 | 24 | -14% | ? | -29% | 21µM*
COC(=O)c1sccc1NC(=S)N1CC(C)CC(C)C1 (configuration not stated) | 5 | 4% | 1% | -9% | -21%
SMILES | IL1B secr inh | HT1080-NT tox | TDP1 cell CPT | HT1080 IDH1KD tx | TDP1 cell noCPT
Cc1c(NS(=O)(=O)c2ccc3[nH]c(=O)[nH]c3c2)c(=O)n(-c2ccccc2)n1C | 5 | -8% | -28% | -9% | 0%
CC(Sc1nc2ccccc2c(=O)n1C)C(=O)NC1CCCCC1C (configuration not stated) | -4 | -3% | 4.1µM* | -7% | 2.3µM*
CC1=CC2C(=O)c3cccc(O)c3C(=O)C2C(O)=C1 (configuration not stated) | nt | nt | 23%[9.04 µM] | nt | 7%[9.04 µM]
CCOC(=O)c1ccc(Nc2nc(-c3cccnc3)nc3ccccc23)cc1 | -21 | 15µM* | 16µM* | ? | 9.2µM*
COc1ccc(-c2cccc(NS(=O)(=O)c3ccc([N+](=O)[O-])cc3)c2)nn1 | 10 | 5% | ? | 6% | ?
CC(=O)ON1C(C)(C)CC(OC(=O)c2ccccc2)CC1(C)C | 16 | 1% | 21µM* | -2% | -27%
CCc1nc2ccc(C(=O)NCc3ccc4c(c3)OCO4)cn2c1N(C)CCC(C)C | 0 | ? | ? | ? | 15µM*
CCC1CCC2(CC1)NC(=O)N(CC(=O)N1CCc3ccccc31)C2=O (configuration not stated) | 2 | 0% | ? | -1% | ?
O=c1cc(-c2ccccc2)[nH]n2cnnc12 | 51 | 1% | 36% | 8% | 3%
O=C(CNC(=O)c1cccc(Br)c1)N/N=C/c1ccc[nH]1 | 39 | -24% | -6% | -27% | -7%
CCOc1ccc2nc(N(CCN(CC)CC)C(=O)c3ccc([N+](=O)[O-])cc3)sc2c1 | -15 | -9% | 5% | -6% | -6%
Cc1ccc(S(=O)(=O)/C(C#N)=C/c2c(N3CC(C)OC(C)C3)nc3c(C)cccn3c2=O)cc1 (configuration not stated) | 45 | 19% | -3% | 10% | 4%
CCCSc1nnc(Cn2c(=O)sc3ccccc32)n1-c1ccccc1 | 15 | 9% | ? | 12% | 18µM*
C[n+]1ccc(/C=C/c2cc[n+](C)c3ccccc23)c2ccccc21 | nt | nt | 0.1µM* | nt | 0.079µM*
COc1ccc(CCC(=O)Nc2sccc2C#N)cc1 | -27 | 0% | -29% | -5% | ?
Cc1[nH]n2c(=O)c3c(nc2c1-c1ccccc1)CCC3 | 2 | -15% | -15% | -21% | -24%
